Most compounds without a hit are left out; they make up all but 27% or so of the library.
CYP2C9 activ: activators of human CYP2C9; AID 1024; 96,000 compounds, 1.4% hits; P11712; recombinant CYP2C9, luciferin-H conversion, luminescence; active compounds read high; factor 1 = untreated enzyme, 0 = blocked; activation factor at 5 µM;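 active = activation factor of 2 or more for CYP2C9 at a 5 µM dose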
Target sequence (P11712 whole entry, looked up): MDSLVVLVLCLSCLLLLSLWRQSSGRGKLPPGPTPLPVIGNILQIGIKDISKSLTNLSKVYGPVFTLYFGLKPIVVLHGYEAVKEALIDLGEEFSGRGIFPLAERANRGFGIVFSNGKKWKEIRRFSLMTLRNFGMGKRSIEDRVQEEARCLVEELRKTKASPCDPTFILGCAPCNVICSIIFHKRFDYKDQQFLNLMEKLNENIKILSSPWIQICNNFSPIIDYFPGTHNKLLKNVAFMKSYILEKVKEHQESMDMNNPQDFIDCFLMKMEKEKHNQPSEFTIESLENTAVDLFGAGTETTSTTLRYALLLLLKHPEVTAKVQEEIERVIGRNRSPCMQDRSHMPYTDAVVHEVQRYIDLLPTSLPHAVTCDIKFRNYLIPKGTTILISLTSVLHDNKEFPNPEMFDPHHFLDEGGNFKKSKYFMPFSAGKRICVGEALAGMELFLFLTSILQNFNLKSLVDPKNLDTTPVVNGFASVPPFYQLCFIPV
Cav3 T inh: inhibitors of human Cav3.2 T-type calcium channel; O95180; Cav3.2-expressing cells, Fluo-4 calcium fluorescence FDSS; active compounds read low; B-score at 10 µM; 100,000 compounds, 4% hits; AID 449739;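 active = single-dose well whose peak fluorescence ratio is a statistical outlier from its plate by either plate-standardised score or position-corrected B-score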
CYP2C19 inhib: human CYP2C19 inhibition | CYP2C19 Supersomes, luciferin-H EGE luminescence, 30 min | inhibition, % at 5 µM | AID 778 | 96,000 compounds, 21% hits | P33261;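 active = CYP2C19 inhibition above a set limit at 5 µM in the primary screen, cut at about 50% in these data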
CYP2C19 act: cytochrome P450 2C19 (human) activation; AID 1025; activation factor at 5 µM; recombinant CYP2C19, luciferin-H EGE luminescence; active compounds read high; 0 = fully inhibited enzyme, 1 = untreated enzyme; 96,000 tested, under 10 active; P33261;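 active = activation factor of at least 2 at 5 µM in the primary screen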
CYP2C9 inhib: human CYP2C9 inhibition; CYP2C9 Supersomes, luciferin-H conversion, luminescence; 96,000 compounds, 20% hits; inhibition, % at 5 µM; AID 777;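 active = blocking of liver enzyme CYP2C9 beyond about 50% at 5 µM, limit read from the data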
Each line names hits and unclear results; the compound was inactive in the other large screens.

O=C(NC1CCCC1)C(NS(=O)(=O)c1cccc2nsnc12)c1ccccc1 (configuration not stated)	CYP2C9 inhib 50
CCn1c(COc2ccccc2C)nnc1SCC(=O)Nc1cc(C)on1	none
Cc1cc(C)cc(SCc2noc(C(=O)NCCN(C)C)c2C(=O)NCCN(C)C)c1	none (no result: CYP2C9 activ, CYP2C19 inhib, CYP2C19 act, CYP2C9 inhib)
O=C(NC1CCCCC1)N1CCN(CCc2ccccc2)CC1	none
CN(/N=C/c1ccncc1)C1=NS(=O)(=O)c2ccccc21	CYP2C19 inhib 55
Cc1ccc(S(=O)(=O)c2nc(-c3cccs3)oc2SCC(N)=O)cc1	none
C=CCNc1oc(-c2ccc(OC)cc2)nc1C#N	none
CC(C(=O)NC1CCCC1)N(C(=O)c1snc(C(N)=O)c1N)c1ccc2c(c1)OCCO2 (configuration not stated)	CYP2C9 inhib 50
CCn1c(COc2ccccc2C)nnc1SCC(=O)CC(=O)Nc1ccccc1	Cav3 T inh -4.99, CYP2C9 inhib 54.8
O=Cc1c(-[n+]2ccccc2)nc([O-])n1-c1ccccc1	none
COc1cccc(-c2cn3nc(C)c(C)nc3n2)c1	CYP2C19 inhib 82.7
O=S(=O)(/N=C(/Nc1cc(N2CCOCC2)ncn1)c1ccc(F)cc1)c1ccccc1	none
CCCOc1ccc(C(=O)N2CCCc3ccccc32)cc1	CYP2C19 inhib 93, CYP2C9 inhib 69
Cc1nn(C(=O)c2cccc([N+](=O)[O-])c2)c(C)c1Sc1ccccc1	none
Cc1cccc(Nc2nc(N)nc(CN3CCN(C)CC3)n2)c1	CYP2C9 inhib 96 (no result: Cav3 T inh)
Cc1ccc(Nc2nc(N)nc(CN3CCN(C(=O)c4ccco4)CC3)n2)cc1Cl	CYP2C19 inhib 78, CYP2C9 inhib 85
N=c1n(CCN2CCOCC2)c2ccccc2n1Cc1ccccc1Br	none
COc1ccc(CC(=O)NC2CCN(CC(=O)Nc3ccc4c(c3)OCCO4)CC2)cc1OC	none
CCCCN1C(=O)/C(=C/C=C2\N(C)c3ccccc3C2(C)C)SC1=S	Cav3 T inh -4.66
COc1ccc(S(=O)(=O)N2CCOCC2)cc1Cl	CYP2C9 activ 3.3, CYP2C19 inhib 59
CCOC(=O)C1CCN(c2ncnc3c2oc2ccc(Cl)cc23)CC1	CYP2C19 inhib 80, CYP2C9 inhib 53
Cc1cccc(C)c1-n1nnnc1C1(Nc2ccccc2)CCCCC1	CYP2C19 inhib 61, CYP2C9 inhib 61 (no result: Cav3 T inh)
COc1ccc(-c2c(-c3ccc(O)cc3O)n[nH]c2C)cc1OC	CYP2C19 inhib 100, CYP2C9 inhib 92
O=C(O)c1cc(NCc2c(F)cccc2Cl)ccc1N1CCOCC1	none
C/C(=N\NC(=S)NC(C)C)c1ccc(-n2ccnc2)cc1	CYP2C19 inhib 90, CYP2C9 inhib 99
COc1ccc(Cl)cc1S(=O)(=O)n1nnc2ccccc21	none
Cc1noc(C)c1C(=O)N1CCN(C(=O)c2sc3cc(Cl)ccc3c2Cl)CC1	none
COc1ccccc1Nc1nc(-c2cccc([N+](=O)[O-])c2)nc2ccccc12	none
Clc1ccc(OCCn2ccnc2)c(Br)c1	CYP2C19 inhib 96.6, CYP2C9 inhib 94.9
COC(=O)c1ccc(NC(=O)CS(=O)(=O)Cc2ccccc2)cc1	none
CC1(C)OC(=O)C2(Cc3ccccc3N3CCCCC32)C(=O)O1 (configuration not stated)	CYP2C19 inhib 61
CC1=CC(c2ccccc2)n2nc(NS(=O)(=O)c3ccc(C)cc3)nc2N1 (configuration not stated)	none
Cc1ccc(-c2csc(NC(=S)NC(=O)/C=C/c3ccco3)n2)cc1	none
O=C(CC1NCCNC1=O)OCCCc1ccccc1 (configuration not stated)	none (no result: Cav3 T inh)
c1ccc(Cn2c(CNc3nc4ccccc4n3CCN3CCOCC3)nc3ccccc32)cc1	CYP2C19 inhib 90, CYP2C9 inhib 91
CCCC1(C)Nc2ccccc2-c2nc3ccccc3n21 (configuration not stated)	CYP2C19 inhib 64, CYP2C9 inhib 59
C=COCCNC(=O)Nc1ccc(Cl)c(Cl)c1	none (no result: CYP2C9 activ, CYP2C19 inhib, CYP2C19 act, CYP2C9 inhib)
Cc1cc(C)c(C(N)=O)c(NC(=O)Nc2ccccc2Cl)n1	none
[O-][n+]1c2ccc3nonc3c2nn1-c1ccccc1Cl	none (no result: Cav3 T inh)
COc1ccccc1NC(=S)N1CCC(c2nc3cc(C)c(C)cc3[nH]2)CC1	none
Cc1ccc(S(=O)(=O)Cn2nnnc2C(c2ccccc2)N2CCN(c3ncccn3)CC2)cc1 (configuration not stated)	CYP2C19 inhib 98.0, CYP2C9 inhib 93.5
CCOc1ccc(OCc2cccc(C(=O)N3CCCC3)c2)cc1	CYP2C9 inhib 65.9
O=C(OCc1nnc(-c2ccc(Cl)cc2)o1)c1ccc(=O)n(Cc2ccccc2)n1	none
FC(F)(F)c1nnc(-c2ccccc2)nc1Oc1ccc(Cl)cc1Cl	CYP2C19 inhib 61 (no result: Cav3 T inh)
CC1(C)N([O-])C2=C(c3ccccc3C2=O)[N+](=O)C1(C)C	none
COc1cccc(-c2nc3ccccc3s2)c1	none
Cc1ccc(N2CC(C(=O)Nc3cccc(F)c3)CC2=O)cc1 (configuration not stated)	CYP2C19 inhib 55.0, CYP2C9 inhib 55.8
O=C(COc1ccc(Cl)cc1Cl)N/N=C/CCc1ccccc1	none (no result: Cav3 T inh)
COC(=O)c1cc2c(C)c(C)c3ccccn3c-2c1C(=O)OC	none
c1ccc(CCn2nnnc2C(c2cccs2)N2CCN(Cc3ccc4c(c3)OCO4)CC2)cc1 (configuration not stated)	CYP2C19 inhib 55.8, CYP2C9 inhib 52.2
Cn1nc(-c2ccc(Cl)cc2)nc2c(=O)n(C)c(=O)nc1-2	CYP2C19 inhib 98, CYP2C9 inhib 93
CCc1nnc(NS(=O)(=O)c2ccc(NS(=O)(=O)c3ccc(NC(C)=O)cc3)cc2)s1	CYP2C9 inhib 77
COc1cccc(C2c3c(oc4cc(C)c(C)cc4c3=O)C(=O)N2CCCN(C)C)c1 (configuration not stated)	none
CN(C)c1cc[n+](Cc2c(Cl)cccc2Cl)cc1	none (no result: CYP2C9 activ, CYP2C19 inhib, CYP2C19 act, CYP2C9 inhib)
CC1=C(CC[C@@H](C)CO)OC2CC3C4CCC5CC(O)CCC5(C)C4CC(=O)C3(C)C12 (some centres not stated)	none (no result: CYP2C9 activ, CYP2C19 inhib, CYP2C19 act, CYP2C9 inhib)
O=C(CCC(=O)Nc1ccc(Oc2ccccc2)cc1)NCCO	none
N#CC1=C(N)C2=C(N3CCCCC3)CCCC2C1(C#N)C#N (configuration not stated)	CYP2C9 inhib 50.7
Cn1c(N2CCOCC2)nc(-c2ccccc2)c1-c1ccccc1	CYP2C9 activ 2
CN1/C(=C/C2CC(=O)NC2=O)C(C)(C)c2ccccc21 (configuration not stated)	none
CCCCNC(=O)CSc1nc2ccsc2c(=O)n1C1CCN(C(=O)OCC)CC1	CYP2C9 inhib 56
Cc1ccc(S(=O)(=O)CCSc2nc(C)cc(C(F)(F)F)c2C#N)cc1	none (no result: CYP2C9 activ, CYP2C19 inhib, CYP2C19 act, CYP2C9 inhib)
CC(=O)c1c(COC(=O)c2ccncc2)nc2ccccc2[n+]1[O-]	CYP2C19 inhib 92
Cc1ccc(CSc2nc3c(c(SCC(=O)O)n2)CCCC3)cc1	none

Compound activity as filed in PubChem.
